According to PubChem BioAssay:
Calls of active or inactive are those of the source.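 Rule for the calls, unless noted: active = visual image review flags a hit and inhibition of aggregation exceeds 20%; inconclusive = visual hit but inhibition at or below 20%; inactive = no hit on visual image review.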

Columns and labels:
[1] = inhibitors of TNFa-induced NFkB p65 translocation, primary screen, imaging, HUVEC, MLSMR starter and 10KST1 sets (AID 438;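 active = inhibition above 20% together with a positive visual image hit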;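 note: compound added about 3h40 before a 20 min TNFalpha stimulation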;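 for inhibition: signal is the nuclear over cytoplasmic p65 intensity ratio per well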); settings: HUVEC TNFa-induced p65 nuclear translocation; cell count: measured here: nuclei count (cytotoxicity indicator), at 2.08 µM; inhibition: at 2 µM, stronger effect = higher value, 0% TNFa-plus-vehicle, 100% no-TNFa wells
[2] = reduction of polyQ htt aggregates in cells – imaging, exon1htt(103Q)mCFP cells, high-content imaging, primary screen (AID 483); settings: exon1htt(103Q)mCFP cell line, aggregate imaging, at 2 µM; inhibition of aggregation: stronger effect = higher value; nuclei count: measured here: cell count, toxicity;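 note: compound exposure lasted 3 days before fixation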;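 for nuclei count: percent of the per-plate median nuclei count of sample wells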
[3] = endothelial E-selectin expression blockers – imaging, HUVEC, immunofluorescence, MLSMR starter and 10KST1 sets, primary screen (AID 487;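 active = visually confirmed hit in the image check and inhibition above 20%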;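 for inhibition: signal is fraction of cell area covered by stained E-selectin grains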;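 for nuclei count: 100% = median nuclei count of all wells on the same plate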); settings: HUVEC TNFalpha-induced E-selectin immunofluorescence imaging, at 2 µM; inhibition: stronger effect = higher value; nuclei count: measured here: cell number, toxicity
[4] = target: Voltage-gated potassium channel subunit beta-2 (Rattus norvegicus) (UniProt P62483); assay: inhibitors of rat Kvbeta2 reductase activity – biochemical, NADPH fluorescence, primary screen (AID 622;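 active = fluorescence slope higher than the sample average by over 3 SD, cut at about -0.22 in these data, passing the limit was not always enough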;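 note: slope of raw intensity against log time taken from 70 to 1610 s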); settings: recombinant KvBeta, 4-cyanobenzaldehyde reduction, at 10 µM, stronger effect = higher value
[5] = target: Voltage-gated potassium channel subunit beta-2 (Rattus norvegicus) (UniProt P62483); assay: enhancers of rat Kvbeta2 NADPH turnover – biochemical, NADPH fluorescence, primary screen (AID 623;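 active = NADPH fluorescence slope more negative than the mean of all samples by about 3 SD, 99.7% confidence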;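 note: fluorescence intensity change per second fitted from 20 to 320 s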); settings: Recombinant KvBeta, NADPH fluorescence decrease slope, 10 min; at 10 µM; stronger effect = lower value
[6] = target: Alpha-2C adrenergic receptor (Homo sapiens) (UniProt P18825); assay: compounds altering alpha2C-coupled GIRK flux – cell-based, HEK293 alpha2C/GIRK1/2, thallium flux, primary screen (AID 624;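 active = fluorescence slope after compound addition differing from the mean of all screened samples at 99.7% confidence, in either direction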;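 note: slope of fluorescence ratio to pre-addition baseline per second over 15 to 24 s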); settings: thallium flux BTC fluorescence, at 10 µM, actives lie on both sides
[7] = blockers of RIG-like receptor reporter activation – cell-based, Sendai virus stimulus, luciferase, 10K MLSCN set, TLR/RLR signaling modifier project, primary screen (AID 602276;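 active = inhibition at or above 50% at 10 µM; inactive = inhibition below 50%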;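 note: firefly luciferase from ISG56 promoter only with Renilla not read in this screen; 0% = Sendai virus plus DMSO and 100% = medium plus DMSO without virus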); settings: HEK293 RL24 IRF3 luciferase reporter, at 10 µM, stronger effect = higher value
[8] = TLR3 IRF3 reporter activation blockers – cell-based, poly I:C stimulus, luciferase, 10K MLSCN set, primary screen (AID 602277;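 active = inhibition of the reporter signal at or above 50%; inactive = inhibition below 50%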); settings: HEK293-TLR3 RL24 IRF3 luciferase reporter, at 10 µM, stronger effect = higher value

Sequence of Alpha-2C adrenergic receptor (Homo sapiens) (P18825 whole entry, looked up): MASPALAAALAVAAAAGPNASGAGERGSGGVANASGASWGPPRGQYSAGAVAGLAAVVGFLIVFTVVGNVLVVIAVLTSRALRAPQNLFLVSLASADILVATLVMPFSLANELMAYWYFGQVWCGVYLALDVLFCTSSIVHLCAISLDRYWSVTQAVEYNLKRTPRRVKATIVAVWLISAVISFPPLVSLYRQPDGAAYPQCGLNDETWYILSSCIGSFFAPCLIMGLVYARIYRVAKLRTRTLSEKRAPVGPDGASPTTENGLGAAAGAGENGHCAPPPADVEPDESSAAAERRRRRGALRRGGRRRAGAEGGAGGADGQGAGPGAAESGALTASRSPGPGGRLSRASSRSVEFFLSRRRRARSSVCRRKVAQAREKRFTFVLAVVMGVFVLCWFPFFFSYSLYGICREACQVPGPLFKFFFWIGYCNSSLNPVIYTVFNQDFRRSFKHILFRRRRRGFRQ
Sequence of Voltage-gated potassium channel subunit beta-2 (Rattus norvegicus) (P62483 whole entry, looked up): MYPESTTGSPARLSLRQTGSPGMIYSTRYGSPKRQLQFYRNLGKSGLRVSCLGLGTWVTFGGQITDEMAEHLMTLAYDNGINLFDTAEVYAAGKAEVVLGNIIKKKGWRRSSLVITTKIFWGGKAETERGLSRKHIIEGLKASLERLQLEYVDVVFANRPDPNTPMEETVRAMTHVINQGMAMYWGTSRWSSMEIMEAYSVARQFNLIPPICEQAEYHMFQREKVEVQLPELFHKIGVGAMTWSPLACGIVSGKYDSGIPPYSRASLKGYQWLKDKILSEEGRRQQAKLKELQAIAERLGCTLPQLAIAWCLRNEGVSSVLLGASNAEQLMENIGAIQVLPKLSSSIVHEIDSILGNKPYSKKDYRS

Row | Structure (SMILES) | cell count [1] | inhibition [1] | inhibition of aggregation [2] | nuclei count [2] [%] | inhibition [3] | nuclei count [3] [%] | fluorescence slope [4] | NADPH fluorescence slope [5] | slope [6] | inhibition [7] | inhibition [8]
1 | COc1cc(C(Nc2ccc3c(c2)OCO3)C(=O)NC2CCCCC2)cc(OC)c1OC (stereo not drawn) | 835 | -10.7% (inactive) | 12.3% (inactive) | 88.5 | -35.2% (inactive) | 121 | -0.63 (inactive) | -3e-05 (inactive) | 0.00532 (inactive) | 14.6% (inactive) | 28.3% (inactive)
2 | COc1ccc(C2C=C(c3ccccc3)Nc3ncnn32)cc1 (stereo not drawn) | 558 | -20.9% (inactive) | -12.6% (inactive) | 105 | -15.1% (inactive) | 110 | -0.0904 (active) | 4.2e-06 (inactive) | 0.00603 (inactive) | 5.64% (inactive) | -14.5% (inactive)
3 | Oc1cccc(Nc2nc(NCC3CCCO3)c3ccccc3n2)c1 (stereo not drawn) | 555 | -70.4% (inactive) | -4.4% (inactive) | 95.5 | -47.9% (inactive) | 104 | -0.612 (inactive) | 2.9e-05 (inactive) | 0.00401 (inactive) | 14.4% (inactive) | -32.6% (inactive)
4 | CC(C)Cc1n[nH]c(=O)[nH]1 | 742 | -25.9% (inactive) | -10.2% (inactive) | 113 | -36.3% (inactive) | 120 | -0.543 (inactive) | -3.9e-05 (inactive) | 0.00544 (inactive) | -8.4% (inactive) | 1.42% (inactive)
5 | Cc1c(C#N)c(N)c(C(=O)c2ccccc2)n1Cc1ccccc1 | 375 | 0% (inactive) | 15.4% (inactive) | 100 | -38% (inactive) | 117 | -0.512 (inactive) | -1.4e-05 (inactive) | 0.0107 (inactive) | -20.6% (inactive) | 0.155% (inactive)
6 | COc1ccc(S(=O)(=O)N2CCCC2C(=O)Nc2ccc(O)cc2)cc1 (stereo not drawn) | 601 | 7.1% (inactive) | -21.9% (inactive) | 110 | -23.4% (inactive) | 111 | -0.535 (inactive) | -2e-05 (inactive) | 0.00566 (inactive) | 1.14% (inactive) | 12.2% (inactive)
7 | COc1cc(CN2CCSCC2)cc(OC)c1OC | 642 | -1.9% (inactive) | 12.3% (inactive) | 60.4 | -13.9% (inactive) | 98.2 | -0.486 (inactive) | 2.1e-05 (inactive) | 0.00258 (inactive) | -4.06% (inactive) | 20% (inactive)
8 | Cc1cccc(C)c1NC(=O)c1cc(S(=O)(=O)N2CCOCC2)ccc1F | 341 | 10.3% (inactive) | -3.7% (inactive) | 56.5 | -213% (inactive) | 80.9 | -0.302 (inactive) | -1e-05 (inactive) | 0.00325 (inactive) | 11.2% (inactive) | 26.3% (inactive)
